The source of these data is PubChem BioAssay AID434970 (Sanford-Burnham Center for Chemical Genomics, 2010).

Screen size: about 11,000 compounds; about 310 (2.8%) were called active. Rule as the data show it: active = activity change below about -85%; inactive = the rest. The sample as a whole holds a higher share of actives than the screen did.

This experiment has as its system intestinal alkaline phosphatase [Mus musculus]. The experiment is described as follows: activators of mouse IAP, confirmation, biochemical, luminescence, single concentration (AID 434970). As to conditions: purified mouse IAP, CDP-Star luminescence, 30 min, at 10 µM; activation factor: measured here: IAP activation factor, stronger effect = higher value; activity change, negative = activation: stronger effect = lower value.
For the compound `COc1ccc(NC(=O)Nc2ccc3c(c2)N(C)C(=O)CS3)cc1Cl`, the activation factor worked out at 1.91 and the activity change, negative = activation was -90.9% (inactive).

Turning to `C#CCOCCOCCOCCNc1nc(N2CCN(C(=O)CCCCCCCCCCNC(=O)Cn3cc(CCCCCN)nn3)CC2)nc(N2CCN(C(=O)CCCCCCCCCCNC(=O)[C@H]([C@@H](C)CC)n3cc(CCCCCN)nn3)CC2)n1`, the activation factor worked out at 3.67 and the activity change, negative = activation is -267% (active).

Consider `Cc1ccc(C(=O)O)cc1S(=O)(=O)N1CCSCC1`, for which the activation factor is 0.916 and the activity change, negative = activation was 8.35% (inactive).

With `NC(=O)c1c(NC(=O)CSc2nnc(-c3ccco3)n2-c2ccccc2)sc2c1CCC2`, the activation factor worked out at 0.759 and the activity change, negative = activation is 24.1% (inactive).

Consider `CC(=O)N1c2ccccc2C(C)(c2ccccc2)CC1(C)C` (centres undefined), for which the activation factor was 0.98 and the activity change, negative = activation is 2% (inactive).

With `CC(C)c1ccc(NC(=O)NC(C)c2ccc3c(c2)OCO3)cc1` (centres undefined), the activation factor came to 3.31 and the activity change, negative = activation was -231% (active).

For `Cc1cccc(NC(=O)CC2NC3CCCCC3NC2=O)c1` (centres undefined), the activation factor came out at 0.974 and the activity change, negative = activation was 2.55% (inactive).

On to `CCCCc1ccc(CC(=O)O)cc1`, for which the activation factor stood at 0.907 and the activity change, negative = activation was 9.3% (inactive).

Take `CCOc1ccc(CC(=O)OCN2C(=O)c3ccccc3C2=O)cc1`: the activation factor came out at 0.926 and the activity change, negative = activation was 7.35% (inactive).

`COc1cccc(NS(=O)(=O)Cc2ccccc2)c1`: the activation factor was 0.904 and the activity change, negative = activation is 9.6% (inactive).

`S=C(NCc1ccccc1)Nc1cccc(Cl)c1`: the activation factor turned out to be 1.4 and the activity change, negative = activation was -40.5% (inactive).

On to `CC(=O)c1ccc(NC(=O)Cn2nc(C)cc2C)cc1`, for which the activation factor turned out to be 0.948 and the activity change, negative = activation is 5.2% (inactive).

Take `COc1cc(OC)c2c(-c3ccccc3)cc(=O)oc2c1C(CCN1CCOCC1)c1ccc2c(c1)OCO2` (centres undefined): the activation factor came to 0.932 and the activity change, negative = activation is 6.8% (inactive).

In the case of `CCOC(=O)CC1(c2ccccc2)CCOC(C)(C)C1` (centres undefined), the activation factor amounted to 0.94 and the activity change, negative = activation is 6.05% (inactive).

In the case of `COc1ccc(CNC(=O)Nc2cccc(C(F)(F)F)c2)cc1OC`, the activation factor came to 2.21 and the activity change, negative = activation is -121% (active).

As for `O=C(Nc1cc(Cl)cc(Cl)c1)Nc1cnccn1`, the activation factor was found to be 1.97 and the activity change, negative = activation was -96.5% (active).

As for `CC(=O)NC1CC2CCCC(C1)N2CC(=O)Nc1ccccc1` (centres undefined), the activation factor is 1.09 and the activity change, negative = activation is -9.05% (inactive).

Consider `C#CCOCCOCCOCCNc1nc(N2CCN(C(=O)CCCCCCCCCCNC(=O)Cn3cc(C[C@@H](C)O)nn3)CC2)nc(N2CCN(C(=O)CCCCCCCCCCNC(=O)[C@@H](CCSC)n3cc(CCO)nn3)CC2)n1`, for which the activation factor was determined as 1.97 and the activity change, negative = activation was -96.8% (active).

Regarding `O=C(Nc1ccc(Cl)cc1)NC1CCCCC1Cc1ccco1` (centres undefined), the activation factor stood at 2.11 and the activity change, negative = activation is -111% (active).

As for `O=C(O)CCN1C(=O)NC2(CCCC2)C1=O`, the activation factor stood at 1.15 and the activity change, negative = activation is -15.3% (inactive).

Turning to `CCn1c(CNc2nc3ccccc3n2C(C)C)nc2ccccc21`, the activation factor stood at 1.97 and the activity change, negative = activation was -97.3% (active).

Take `N[C@@H](Cc1ccccc1)c1nnc2sc(SCc3ccccc3)nn12`: the activation factor is 0.972 and the activity change, negative = activation is 2.75% (inactive).

For the compound `CCN(CC)c1nc(N)c2c(N)n(-c3ccccc3C)c(=S)c(C#N)c2c1C#N`, the activation factor stood at 0.823 and the activity change, negative = activation is 17.8% (inactive).

Take `CSc1nccc(-c2nn(-c3ccc(C)cc3)ccc2=O)n1`: the activation factor amounted to 1 and the activity change, negative = activation is -0.05% (inactive).

For `Nc1ncnc2c1ncn2[C@@H]1O[C@H](CNS(=O)(=O)c2cc(S(=O)(=O)c3ccccc3)cs2)[C@@H](O)[C@H]1O`, the activation factor was found to be 1.08 and the activity change, negative = activation was -7.65% (inactive).

For `O=C(Cn1nnc(-c2ccc(Cl)cc2)n1)NC1CC2CCC1C2` (centres undefined), the activation factor amounted to 1.15 and the activity change, negative = activation was -15.3% (inactive).

Take `COc1ccc(Cl)cc1NC(=S)NCCC(c1ccccc1)c1ccccc1`: the activation factor was determined as 2.07 and the activity change, negative = activation is -107% (active).

As for `CC(/C=N/n1cnnc1)=C\c1ccccc1`, the activation factor turned out to be 1.02 and the activity change, negative = activation is -1.9% (inactive).

On to `CSc1ccc(CN2CCC(n3nccc3NC(=O)CCCc3ccccc3)CC2)cc1`, for which the activation factor was determined as 2.27 and the activity change, negative = activation was -126% (active).

Take `O=C(NCC1CCN(c2ccc(S(=O)(=O)N3CCOCC3)cc2)CC1)Nc1ccccc1`: the activation factor came out at 1.77 and the activity change, negative = activation was -77.3% (inactive).

Consider `COc1ccc(NC(=O)c2ccco2)cc1NC(=O)c1cccc(OC(C)C)c1`, for which the activation factor stood at 0.934 and the activity change, negative = activation was 6.55% (inactive).

On to `Cc1ccc(NC(=O)C2CCN(S(=O)(=O)c3ccc4c(c3)NC(=O)C(C)S4)CC2)cc1Cl` (centres undefined), for which the activation factor is 1.71 and the activity change, negative = activation is -71.1% (inactive).

Regarding `CCOc1ccc(NC(=O)Nc2cc(C)ccc2OC)cc1`, the activation factor came out at 1.16 and the activity change, negative = activation was -15.9% (inactive).

As to `COc1ccc(S(=O)(=O)c2ccc(O)cc2)cc1`, the activation factor stood at 0.992 and the activity change, negative = activation was 0.8% (inactive).

In the case of `CC(C)OC(=O)c1cccc(NC(=O)c2ccccc2)c1`, the activation factor is 0.988 and the activity change, negative = activation was 1.25% (inactive).

With `Cc1oc(-c2ccc3c(c2)OCCO3)cc1C(=O)NC(CCC(=O)O)C(=O)O` (centres undefined), the activation factor stood at 0.95 and the activity change, negative = activation was 5.05% (inactive).

Consider `O=C(CCn1cnc2ccccc2c1=O)Nc1cccc(Cl)c1`, for which the activation factor stood at 1.01 and the activity change, negative = activation was -1.4% (inactive).

Regarding `CCOC(=O)C1CCCN(C(=O)Cc2ccc(OC)c(OC)c2)C1` (centres undefined), the activation factor worked out at 1 and the activity change, negative = activation is -0.35% (inactive).

With `COC(=O)c1sccc1NC(=O)c1cc(OC)cc(OC)c1`, the activation factor was found to be 0.928 and the activity change, negative = activation is 7.2% (inactive).

As for `CCOC(=O)C1=C(C)N(C[C@@H]2CC[C@@H](Cc3ccc(-c4ccccc4)cc3)O2)C(=O)NC1c1ccc(-c2ccccc2)cc1` (some centres undefined), the activation factor was determined as 1.12 and the activity change, negative = activation is -12.1% (inactive).

In the case of `CCc1cc(Cn2nc(-c3ccccc3)cc2C(=O)NCc2ccc(C)cc2)on1`, the activation factor was found to be 1.7 and the activity change, negative = activation is -69.7% (inactive).

Regarding `COC(=O)c1ccccc1NC(=O)CCS(=O)(=O)c1ccc(Br)s1`, the activation factor was 1.05 and the activity change, negative = activation is -5% (inactive).
